Sampled rows, rich in hits. Any-hit rate of the full collection: about 5.2%.
NR3A LBD binder – binders of NR3A ligand-binding domain, primary screen, biophysical, differential scanning fluorimetry, uHTS; Glutamate receptor ionotropic, NMDA 3A (GRIN3A) ligand-binding domain; NR3A LBD differential scanning fluorimetry, Tm shift; 0% = protein alone, 100% = glycine-bound protein; Tm shift relative to glycine control, % at 25 µM; actives 2.5% (n = 340,000); AID 1259313, 2017;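 active = melting temperature shift of at least 10% of the positive control shift, at one fixed dose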
esBAF inh – Bmi1 luciferase reporter increase in mESCs, primary screen, esBAF inhibitor project, mouse ES cells, Bmi1 luciferase knock-in, single point. actives 2% (n = 350,000). 24 h; 100% = twice the neutral-well signal. reporter increase, % at 12.5 µM; in the data active = activation above about 40%;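 note: a rise in the Bmi1 reporter signal indicates esBAF inhibition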
SKN-1 block – suppressors of acrylamide-induced Pgst-4::GFP reporter in worms, primary screen, SKN-1 inhibitor project, whole organism, uHTS, GFP/RFP fluorescence ratio, strain VP596 | C. elegans VP596 Pgst-4::GFP/RFP ratio, 24 h | inhibition, % at 21.8 µM | actives 0.49% (n = 360,000);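 active = interference check ratio from 0.5 to 1.5 plus GFP to RFP signal ratio inhibition reaching or exceeding a fixed threshold, cut at about 30% in these data, passing the limit was not always enough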
SMARCA2 activ – SMARCA2 (BRM) function activators, primary screen, cell-based, luminescence, high throughput; MG213 cells, MMTV-luciferase reporter, dexamethasone, overnight; actives 1% (n = 370,000); activation, % at 9.1 µM; AID 652017, 2013; in the data active = activation above about 7.8%
Vif inh – HIV Vif self-association inhibitors, primary screen, imaging, HEK293T, single point; HEK293T cells, Vif self-association by quenched fluorescence, 24 h; inhibition, % at 7.49 µM; actives 0.35% (n = 340,000); AID 602346, 2012; in the data active = inhibition above about 50%, passing the limit was not always enough
NadD inh – inhibitors of S. aureus NadD, primary screen, biochemical, colorimetric, uHTS; actives 0.78% (n = 360,000); Nicotinate-nucleotide adenylyltransferase NadD (Staphylococcus aureus N315); AID 602399, 2012; purified NadD enzyme, colorimetric absorbance read-out; inhibition, % at 20 µM; in the data active = inhibition above about 26%
Numbers stand for hits; 0 = inactive; - = no result shown.

SMILES	NR3A LBD binder	esBAF inh	SKN-1 block	SMARCA2 activ	Vif inh	NadD inh
O=C1NCC(c2ccccc2)C1C(=O)N/N=C\c1ccc(-c2cccc(Cl)c2Cl)o1 (stereo not given)	0	-	36	0	0	0
O=C(NCc1cccnc1)c1c[nH]c2cc3c(cc2c1=O)OCCO3	0	62	0	0	0	0
O=C(NC(NC(=S)Nc1ccccc1)C(Cl)(Cl)Cl)c1cccc(Cl)c1 (stereo not given)	24	-	0	0	0	0
O=C(C[C@@H]1CC[C@H]2[C@@H](COC[C@H](O)CN2C(=O)c2ccccc2F)O1)N1CCN(c2ccccc2)CC1	-	0	-	-	-	-
O=S(=O)(c1ccccc1)c1ccc(C(F)(F)F)cn1	0	-	0	0	0	0
CO[C@H]1CN(C)C(=O)c2cc(NC(=O)Nc3c(C)noc3C)ccc2OC[C@@H](C)N(CCC(F)(F)F)C[C@@H]1C	-	0	-	-	-	-
CO[C@H]1CN(C)C(=O)c2cc(NC(=O)C3CC3)ccc2OC[C@@H](C)N(C(=O)C2CCOCC2)C[C@@H]1C	-	0	-	-	-	-
COc1ccc(NC(=O)Nc2ccc3c(c2)C(=O)N([C@H](C)CO)C[C@H](C)[C@@H](CN(C)C(=O)Nc2c(C)noc2C)OCCCC[C@H](C)O3)cc1	-	0	-	-	-	-
O=C(c1cc2ccccc2oc1=O)N(Cc1ccco1)Cc1cccs1	0	0	0	0	59	0
COc1cccc2cc(-c3ccccc3)c(=O)oc12	0	32	0	0	0	0
CCNC(=O)NC(=O)COc1ccccc1C#N	0	91.1	0	0	0	0
COc1ccc2oc(=O)c(C(=O)N3CCN(c4ccccc4C)CC3)cc2c1	0	76	0	0	0	0
COc1cccc(OCc2cc(C(=O)N3CCNC(=O)C3Cc3ccccc3)no2)c1 (stereo not given)	0	51	0	0	0	0
COc1ccc(N/C=C/C(=O)c2ccc(OC)c(OC)c2)cc1	0	0	0	0	0	0
C/C=C/c1ccc2c(c1)O[C@@H](CN(C)C(=O)Cc1ccccc1)[C@H](C)CN([C@H](C)CO)S2(=O)=O	-	0	-	-	-	-
NC(=S)n1[nH]c(-c2ccc([N+](=O)[O-])cc2)c(N=Nc2ccc(Cl)cc2)c1=O	28	0	0	-	0	68
CC1Cc2ccccc2N1C(=O)COC(=O)c1ccccc1NCCO (stereo not given)	0	0	0	0	66	0
C#CCCc1cscc1/C=[N+](\[O-])c1ccc(C(=O)OCC)cc1	0	62	0	0	-	0
CCN(CC)C(=S)SCC(=O)c1ccc(Br)cc1	0	83.2	0	0	0	0
Cc1ccc(N=Nc2c(N)n(-c3ccccc3)[nH]c2=O)cc1	0	42	0	0	0	0
C[C@H]1CCCCO[C@@H](CN(C)C(=O)C2CCCCC2)[C@@H](C)CN([C@@H](C)CO)C(=O)c2cc(NC(=O)Cc3ccccc3)ccc2O1	-	0	-	-	-	-
C(=N\Nc1nc(-c2ccccc2)cs1)/c1ccco1	0	-	47	0	0	0
O=C(NCc1cccnc1)c1ccc(-c2ccc(F)c(F)c2)c2ccoc12	-	0	0	0	0	0
CC(=O)Nc1ccc(NC(=O)C2CCCN2/C=C/C(=O)C(F)(F)F)cc1 (stereo not given)	0	-	0	0	0	0
COc1ccc(C(=O)Nc2c(Cl)cc(Cl)cc2C(=O)NCc2ccco2)cc1	0	0	0	0	0	0
SMILES	NR3A LBD binder	esBAF inh	SKN-1 block	SMARCA2 activ	Vif inh	NadD inh
Cc1c(C(=O)OCC(=O)Nc2cccc(S(N)(=O)=O)c2)oc2c1ccc1ccccc12	14.7	-	0	0	0	0
C[C@@H]1CCCCO[C@H](CN(C)C(=O)Nc2ccc(C(F)(F)F)cc2)[C@@H](C)CN([C@H](C)CO)C(=O)c2cc(NC(=O)CCC(F)(F)F)ccc2O1	-	0	-	-	-	-
CCCN(C)C[C@H]1OCCCC[C@H](C)Oc2ccc(NS(=O)(=O)c3cn(C)cn3)cc2C(=O)N([C@H](C)CO)C[C@H]1C	-	0	-	-	-	-
C=C(C)COc1ccc(-c2nc(N)ncc2-c2ccc(OC)cc2)c(O)c1	-	0	-	0	0	-
Cc1ccc(NC(=O)Nc2ccc(Cl)c(Cl)c2)nc1	12	60	0	0	0	0
C[C@H]1CN([C@@H](C)CO)C(=O)Cc2cc(NS(=O)(=O)c3cn(C)cn3)ccc2O[C@H]1CN(C)S(=O)(=O)c1cccs1	-	0	-	-	-	-
COc1ccc(C(=O)NC2CCCCC2)cc1OC1CCN(C(C)C)CC1	13	0	0	0	0	0
Clc1cnc(N/N=C/c2cccs2)c(Cl)c1	0	-	0	0	0	0
COc1ccccc1-c1ccc([C@H]2[C@@H](C#N)N(C(=O)C3CCC3)[C@H]2CO)cc1	-	0	-	-	-	-
COc1cc(C(=O)Nc2ccc3c(c2)OCCO3)ccc1OC(F)F	0	70	0	0	0	0
CCCCCCc1cc2cc(S(=O)(=O)c3ccc(C)cc3)c(=O)oc2cc1O	26.9	0	0	0	0	0
CCc1nnc(NC(=O)c2ccc(-c3ccccc3Cl)o2)s1	0	53	0	0	0	0
CN(C)S(=O)(=O)c1ccc(-c2csc(N/N=C/c3ccco3)n2)cc1	0	-	0	0	0	0
Clc1ccc(SCc2cc(-c3ccccc3)on2)cc1	0	0	49	0	0	0
C[C@H](CO)N1C[C@H](C)[C@@H](CN(C)C(=O)CN(C)C)Oc2cc(-c3cccnc3)ccc2S1(=O)=O	-	0	-	-	-	-
O=C(c1ccncc1)N1C[C@@H]2[C@H](c3ccccc31)[C@@H](CO)N2C(=O)c1ccncc1	-	0	-	-	-	-
C[C@@H]1CCCCO[C@@H](CN(C)S(=O)(=O)c2ccc(Cl)cc2)[C@H](C)CN([C@@H](C)CO)C(=O)c2cc(NS(=O)(=O)c3cn(C)cn3)ccc2O1	-	0	-	-	-	-
CC1(Cc2cc(Cl)ccc2C(F)(F)F)C(=O)Nc2ccc(-c3ccc(F)c(Cl)c3)cc21 (stereo not given)	-	0	0	0	0	0
COc1ccc(NC(=O)N(C)C[C@@H]2Oc3ccc(NC(=O)Cc4cn(C)c5ccccc45)cc3C(=O)N([C@H](C)CO)C[C@H]2C)cc1	-	0	-	-	-	-
COc1cccc(C(=O)Nc2ccc3c(c2)n(C)c(=O)n3C)c1	0	0	0	0	0	0
CN(C)CCCNC(=O)C[C@H]1CC[C@@H]2[C@H](COc3ccc(NC(=O)NC4CCCC4)cc3C(=O)N2C)O1	-	0	-	-	-	-
COc1cc(C)c(CNc2cc(C)cc(C)c2)cc1C	20	0	0	0	0	0
Cc1ccc(/C=N/N2C(=S)SC(C)(C)C2N(O)C(=O)Nc2ccc([N+](=O)[O-])cc2)cc1 (stereo not given)	12	0	0	0	-	0
CCOC(=O)c1sc2nc3n(c(=O)c2c1C)CCC3	0	0	0	0	0	0
CCCCC(=O)Nc1ccc(C(=O)Nc2nnc(COC)s2)cc1	0	0	0	7.8	0	0
O=C(Nc1ccc(-c2nc3ccccc3s2)c(O)c1)C1=COCCO1	36	-	0	0	-	0
